Screens as filed in PubChem BioAssay.
IL-1B inflam inh: inflammasome signaling inhibition, IL-1 beta readout; THP-1 LPS/ATP IL-1B secretion, AlphaLISA, 16 h; active compounds read low; activity change, % at 57.5 µM; 360,000 tested, 4.7% active; in the data active = activity change below about -50%; inconclusive = mostly about -30% to -49%; also: % is scaled to controls: 0 for no effect and ±100 for the full control effect
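Secreted IL-1B measured by AlphaLISA bead assay after 16 h compound exposure of THP-1 cells; compounds (final up to 57.5 uM) added 1 h before LPS (250 ng/mL) and ATP (1.25 mM) stimulation; lower signal means less secretion.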
D3 ag: D3 dopamine receptor (human) agonism; P35462; D3R DiscoveRx beta-arrestin cells, luminescence, 90 min; max activation, %; 410,000 tested, 0.58% active; in the data active = max activation above about 30%; also: 0% is about no effect
Target sequence (P35462 whole entry, looked up): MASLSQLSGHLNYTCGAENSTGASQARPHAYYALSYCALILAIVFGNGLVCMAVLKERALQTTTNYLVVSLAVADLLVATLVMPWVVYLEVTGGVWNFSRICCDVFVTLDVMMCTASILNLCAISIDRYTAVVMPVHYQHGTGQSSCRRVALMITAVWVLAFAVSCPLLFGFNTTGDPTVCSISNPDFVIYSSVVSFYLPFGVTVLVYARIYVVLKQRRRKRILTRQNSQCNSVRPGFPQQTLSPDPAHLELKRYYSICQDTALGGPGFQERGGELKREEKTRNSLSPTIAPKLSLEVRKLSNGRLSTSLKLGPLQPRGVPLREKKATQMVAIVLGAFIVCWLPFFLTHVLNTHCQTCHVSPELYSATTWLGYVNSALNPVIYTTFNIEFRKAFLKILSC
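Agonist mode: compounds and dopamine controls were applied to plated cells for 90 min at 37 degrees C after an overnight attachment at 1500 cells/well. Luminescent read-out followed 30 - 60 minutes at room temperature with DiscoveRx detection reagent.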
D3 antag: antagonists of human D3 dopamine receptor; P35462; D3R cells, DiscoveRx beta-arrestin luminescence, antagonist mode; active compounds read low; max response, negative = inhibition, %; 360,000 tested, 2.5% active; in the data active = max response below about -50%; inconclusive = no clear call, values can overlap the other calls; also: % is scaled to controls: 0 for no effect and ±100 for the full control effect
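Cells plated overnight at 1500 cells/well, then exposed to library compounds with dopamine controls for 90 minutes at 37 degrees C. DiscoveRx reagent added for 30–60 minutes at room temperature; luminescence read, quantitative HTS format.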
TDP1 cell CPT: growth inhibition of DT40 Tdp1-/-;hTDP1 cells with camptothecin (screen for TDP1 inhibitors) | Potency, µM (series often up to 46.2 µM), without a hit: at the top dose activity change, negative = growth inhibition, hits mostly inhibitors | AID 686979 | chicken DT40 Tdp1-/-;hTDP1 cells + 20 nM CPT, ATP luminescence, 48 h | 420,000 tested, 12% active; also: potency is read from the fitted curve at half-maximal effect; % is scaled to controls: 0 for no effect and ±100 for the full control effect; nearly all actives have a fitted effect of over 55% in size
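Cell growth measured by CellTiter-Glo luminescence after a minimum 48 h, 37 C compound exposure with 20 nM CPT in Tdp1-knockout DT40 cells stably expressing hTDP1, seeded 400/well; qHTS titration format.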
ClpP mod: qHTS Assay for Activators of ClpP; Potency, µM (series often up to 57.5 µM), for inactives: at the top dose activity change, negative = active; purified B. subtilis ClpP, FRET peptide cleavage, 20 min; AID 651965, 2013; 340,000 tested, 1.9% active; active = well fitted falling curve with a large enough effect; inconclusive = small, poorly fitted or top-dose-only effect; inactive = no such curve, though single readings can be large or run the other way; also: potency is read from the fitted curve at half-maximal effect; the source files actives as falling curves though it sought activators and does not explain the sign; nearly all actives have a fitted effect of over 65% in size
Target sequence (P80244 whole entry, looked up): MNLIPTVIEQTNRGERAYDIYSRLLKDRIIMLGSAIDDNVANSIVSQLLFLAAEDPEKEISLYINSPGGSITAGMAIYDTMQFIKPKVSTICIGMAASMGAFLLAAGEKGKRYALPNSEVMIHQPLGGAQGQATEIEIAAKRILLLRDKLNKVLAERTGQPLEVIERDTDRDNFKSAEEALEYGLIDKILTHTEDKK
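FRET quenching reversal measured ClpP activation: 10 microg/mL B. subtilis ClpP at pH 8 with the FRET-FV decapeptide, read at 430 nm after 320 nm excitation. The 20-min minus 0-min signal was scaled between DMSO/no-enzyme wells and ADEP (5.8 microM final).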
DT40 TDP1 no CPT: qHTS for Inhibitors of human tyrosyl-DNA phosphodiesterase 1 (TDP1): qHTS in cells in absence of CPT. DT40 Tdp1-/- hTDP1 cells, no CPT, ATP luminescence, 48 h. Potency, µM (top dose mostly 46.2 µM), for the others: top-dose activity change, negative = growth inhibition, usual class: inhibitors. 420,000 tested, 15% active. AID 686978, 2013; also: potency is read from the fitted curve at half-maximal effect; % is scaled to controls: 0 for no effect and ±100 for the full control effect; nearly all actives have a fitted effect of over 55% in size
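Seeded 400 DT40-hTDP1 cells/well (vehicle DMSO, no 20 nM CPT); pinned compounds; ≥48 hr at 37 °C; CellTiter-Glo luminescence as viability measure.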
Numbers without * were called inactive; [ ] = remark or other dose. Only some compounds are listed: those with a hit (about 21% of all), similar ones and a draw of the others. Unless noted, calls follow the shape of the dose curve; as a rule, active = well fitted inhibition curve with a large enough effect; inconclusive = small, poorly fitted or top-dose-only effect; inactive = flat fitted curve, though single readings scatter.

Results for CCc1ccc(NC(=O)Cn2nc(SC)c(S(=O)(=O)c3ccc(OC)cc3)c2N)cc1 ?
D3 ag: -5.0; TDP1 cell CPT: -11.8%; ClpP mod: -1.0%; DT40 TDP1 no CPT: -19.7%

How did COc1ccc(Cl)cc1Nc1nc(C)cc(C)c1C(N)=O do in these assays?
IL-1B inflam inh: -4.9; D3 ag: -2.0; D3 antag: 0.0; TDP1 cell CPT: 1.8%; ClpP mod: 3.2%; DT40 TDP1 no CPT: -5.2%

What do the screens show for `COc1ccc(-n2ncc3c(NC4CCCC4)ncnc32)cc1`?
D3 ag: -17.8; TDP1 cell CPT: inconclusive; ClpP mod: 3.9%; DT40 TDP1 no CPT: inconclusive

What do the screens show for `COc1cccc(Nc2nc(C(N)COCc3ccccc3)cs2)n1` (centres undefined)?
D3 ag: -3.9; D3 antag: 0.0; TDP1 cell CPT: inconclusive; ClpP mod: -2.4%; DT40 TDP1 no CPT: inconclusive

How did COCCN(Cc1ccc(C)c(Br)c1)C(=O)Cn1cnc(S(=O)(=O)N2CCCC2)c1 do in these assays?
IL-1B inflam inh: 5.7; D3 ag: 1.5; D3 antag: 17.3; TDP1 cell CPT: inconclusive; ClpP mod: 0.4%; DT40 TDP1 no CPT: inconclusive

Results for COC(=O)c1ccc(NC(=O)Nc2ccc(F)cc2)cc1 ?
IL-1B inflam inh: inconclusive; D3 ag: 5.7; D3 antag: 11.8; TDP1 cell CPT: 18.4µM*; ClpP mod: -2.7%; DT40 TDP1 no CPT: 13µM*

What do the screens show for `O=C(Nc1cccc(N2CCC(NCc3cnn(-c4ccccc4)n3)CC2)c1)c1cccnc1`?
TDP1 cell CPT: 14.5%[9.04 µM]; DT40 TDP1 no CPT: inconclusive

How did Cc1cccc(-n2ncc3c(N4CCN(CCO)CC4)ncnc32)c1 do in these assays?
D3 ag: -3.0; TDP1 cell CPT: inconclusive; ClpP mod: -7.2%; DT40 TDP1 no CPT: inconclusive

What do the screens show for `Cn1c(=O)n(C)c2cc(N3CCOCC3)c(NC(=O)c3c(F)cccc3F)cc21`?
D3 ag: -1.3; TDP1 cell CPT: inconclusive; ClpP mod: -5.5%; DT40 TDP1 no CPT: -27.9%

Results for Cc1ccc(C)c(N(C)C(=O)CCNC(=O)Cn2cnc3ccccc3c2=O)c1 ?
D3 ag: 1.7; TDP1 cell CPT: inconclusive; ClpP mod: -1.3%; DT40 TDP1 no CPT: inconclusive

Results for COc1cccc(NC(=S)N(CCN(C)C)C(C)c2ccncc2)c1 (centres undefined) ?
IL-1B inflam inh: 15.7; D3 ag: -12.1; D3 antag: 6.8; TDP1 cell CPT: -17.4%; ClpP mod: 0.7%; DT40 TDP1 no CPT: 5.3%

Results for Clc1ccc(CN2CCSCC2)cc1Cl ?
IL-1B inflam inh: 0.0; D3 ag: -14.1; D3 antag: -10.9; TDP1 cell CPT: -4.3%; ClpP mod: -0.3%; DT40 TDP1 no CPT: 3.4%

Results for CN(CCOc1ccc(Cl)cc1)C(=O)c1cccc(S(=O)(=O)N2CCN(c3ccc(F)cc3)CC2)c1 ?
IL-1B inflam inh: -3.2; D3 ag: 8.1; D3 antag: -0.4; TDP1 cell CPT: 7.31µM*; DT40 TDP1 no CPT: 5.17µM*

How did CCOC(=O)c1c(NC(=O)C(C)Sc2cn(CCNC(=O)c3c(F)cccc3F)c3ccccc23)sc2c1CCC2 (centres undefined) do in these assays?
D3 ag: 8.5; TDP1 cell CPT: 20.6µM*; ClpP mod: -2.4%; DT40 TDP1 no CPT: 16.4µM*

Results for COc1cccc(CC(NC(C)=O)C(=O)NC2CCN(C(=O)C3CC3)CC2)c1OC (centres undefined) ?
IL-1B inflam inh: -6.0; D3 ag: 0.9; D3 antag: 2.7; TDP1 cell CPT: -4.3%; ClpP mod: 0.1%; DT40 TDP1 no CPT: 3.0%

What do the screens show for `NC(=O)CCC(=O)N1CCCC(C(=O)c2ccc(C(F)(F)F)cc2)C1` (centres undefined)?
IL-1B inflam inh: -4.1; D3 ag: -4.3; D3 antag: 1.3; TDP1 cell CPT: -14.1%; ClpP mod: -1.2%; DT40 TDP1 no CPT: 18.6%

Results for O=C(Nc1cccc(-c2csc(-c3ccccc3)n2)c1)c1cccs1 ?
IL-1B inflam inh: -63.5*; D3 ag: 8.8; D3 antag: 12.9; TDP1 cell CPT: 18.4µM*; ClpP mod: -26.3%; DT40 TDP1 no CPT: 15.8µM*

What do the screens show for `O=C(NCC(=O)N(c1ccc2c(c1)OCO2)C(C(=O)NC1CCCC1)c1ccncc1)c1ccco1` (centres undefined)?
IL-1B inflam inh: 21.5; D3 ag: 4.3; D3 antag: -14.8; TDP1 cell CPT: 23.1µM*; ClpP mod: -1.7%; DT40 TDP1 no CPT: 23.1µM*

How did COc1ccccc1CNC(=O)c1cc(C(C)=O)c[nH]1 do in these assays?
IL-1B inflam inh: 0.6; D3 ag: -2.5; D3 antag: -0.8; TDP1 cell CPT: 3.6%; ClpP mod: -2.4%; DT40 TDP1 no CPT: 17.6%

How did O=C(NCC1CC1)c1onc(CSc2nc3ccccc3[nH]2)c1C(=O)NCC1CC1 do in these assays?
IL-1B inflam inh: -12.2; D3 ag: 0.5; D3 antag: -7.8; TDP1 cell CPT: 20.6µM*; ClpP mod: -1.4%; DT40 TDP1 no CPT: inconclusive

What do the screens show for `COc1ccc(-n2nc(C(C)=O)c(=O)[nH]c2=O)cc1`?
IL-1B inflam inh: -0.4; D3 ag: 4.5; D3 antag: 8.5; TDP1 cell CPT: 6.3%; DT40 TDP1 no CPT: -23.8%

How did Cc1ccc(Cl)cc1Nc1sc(C(=O)c2ccc(F)cc2)c(N)c1S(C)(=O)=O do in these assays?
D3 ag: -6.2; TDP1 cell CPT: 16.4µM*; ClpP mod: -5.2%; DT40 TDP1 no CPT: inconclusive

What do the screens show for `NC(=O)c1cccc(-c2ccnc3c2CC(C(=O)Nc2cccc(C(F)(F)F)c2)O3)c1` (centres undefined)?
IL-1B inflam inh: 10.3; D3 ag: -0.4; D3 antag: -14.4; TDP1 cell CPT: 18.4µM*; ClpP mod: -16.6%; DT40 TDP1 no CPT: 18.4µM*

How did Cc1cnc(CNC(=O)c2ccc3sc([C@H]4C[C@H](O)[C@@H](CO)O4)nc3c2)cn1 do in these assays?
IL-1B inflam inh: 48.5; D3 ag: -10.4; D3 antag: 0.0; TDP1 cell CPT: inconclusive; ClpP mod: 1.6%; DT40 TDP1 no CPT: 12.1%

What do the screens show for `COC(=O)c1ccc(Cl)cc1NC(=O)Nc1nnc(N2CCCC2)s1`?
D3 ag: 1.7; TDP1 cell CPT: 2.2%; ClpP mod: -16.6%; DT40 TDP1 no CPT: -12.8%

How did Cc1ccc(NC(=O)C2CCCN2C(=O)OCc2ccccc2)c(O)c1 (centres undefined) do in these assays?
IL-1B inflam inh: 2.9; D3 ag: 6.8; D3 antag: 0.9; TDP1 cell CPT: -11.0%; ClpP mod: 1.3%; DT40 TDP1 no CPT: -8.5%

Results for Cc1ccc(-n2nc3c(c2NC(=O)c2ccco2)CS(=O)C3)c(C)c1 (centres undefined) ?
IL-1B inflam inh: -4.3; D3 ag: -6.2; D3 antag: -4.4; TDP1 cell CPT: -20.5%; ClpP mod: 25.1µM*; DT40 TDP1 no CPT: -7.6%
